# From PubChem BioAssay
# Assay: reversal of MRP1-mediated doxorubicin resistance, pilot screen, H69AR cells, doxorubicin co-treatment (AID 601)
# Conditions: H69AR cells, CellTiter-Glo, 72 h; compound alone cytotoxicity; at 10 µM
row,SMILES,viability [%]
1,CCN(CC)S(=O)(=O)c1ccc2oc(C(=O)O)c(C)c2c1,103
2,COCCN1CN(S(=O)(=O)c2ccccc2)c2nc3ccccc3nc21,98
3,COc1ccc(S(=O)(=O)NCc2ccc(C(=O)O)cc2)cc1,95.8
4,Cc1ccc2c(c1)sc1ncc(NC(=O)c3ccccc3)c(=O)n12,91.7
5,CCOC(=O)N1CCC(N2C(=O)c3ccccc3C2Nc2cccnc2)CC1 (stereo not given),85.7
6,CCCCOC(=O)CSc1nc2c(cc1C#N)C(=O)CC(C)(C)C2,78.8
7,CN(C)c1cccc(NC(=O)CCc2ccccc2)c1,94.5
8,CCc1nc(N[C@@H](Cc2c[nH]c3ccccc23)C(=O)O)c2oc3ccccc3c2n1,82.1
9,O=C(CSc1nnc(C2COc3ccccc3O2)o1)N1CCCc2ccccc21 (stereo not given),92.3
10,COc1ccc(CCNc2oc(-c3ccccc3OC)nc2C#N)cc1,95.2
11,CCCn1c(SCC(=O)NC(C)(C)C)nnc1C(C)C,93
12,COc1cc(N=c2ssnc2Cl)cc(OC)c1,3.23
13,COCCn1c(=O)[nH]c2cc(C(=O)N3CCN(Cc4ccc5c(c4)OCO5)CC3)ccc2c1=O,93.1
14,CCCCCC1CC(CC#CCN2CCOCC2)C(=O)O1 (stereo not given),93.8
15,CC(NC(=O)c1ccco1)c1ccc2c(c1)OCCO2 (stereo not given),96.3
16,Cn1c(=O)[nH]c(=O)c2c1nc(N1CCCCCC1)n2CCCSc1nc2ccccc2o1,80.7
17,O=S(=O)(c1ccc(S(=O)(=O)N(Cc2ccco2)Cc2ccccc2Cl)cc1)N1CCCC1,76.6
18,CCOC(=O)c1[nH]c(C)c(C(=O)Nc2ccccc2F)c1C,16.1
19,C=CCN(CC=C)C(=O)CN1C(=O)c2ccccc2C1=O,92.2
20,COc1ccccc1C(=O)NC(C)C(c1cccs1)N1CCN(C)CC1 (stereo not given),91.1

row,SMILES,viability [%]
1,O=C(CSc1nnnn1C1CCCC1)N1CCN(C(=O)c2ccco2)CC1,105
2,Cc1ccccc1-c1nc(CS(=O)(=O)CC(=O)N(C)C2CCCCC2)c(C)o1,92.7
3,O=S(=O)(c1ccc(OCC(O)CN2CCN(c3ccccc3)CC2)cc1)N1CCOCC1 (stereo not given),96.4
4,O=C(C1CCCO1)N1CCN(C(c2ccccc2)c2ccccc2)CC1 (stereo not given),96
5,CCn1nnnc1SCC(=O)N1CCOCC1,97.6
6,CC(NC(=O)c1ccc2c(c1)OCO2)C(c1cccs1)N1CCOCC1 (stereo not given),105
7,CCC12CN3CC(CC)(CN(C1)C3c1ccc(OC(C)C)cc1)C2=O (stereo not given),105
8,O=C1CCC(c2ccccc2)N1C(=O)c1cccnc1 (stereo not given),98.8
9,CCOC(=O)CSc1nnc(CNC(=O)c2cccs2)n1-c1cc(OC)ccc1OC,99.3
10,Cn1c(=O)c2c(nc(NCc3ccco3)n2C/C=C/c2ccccc2)n(C)c1=O,101
11,O=C(CS(=O)(=O)c1cn(Cc2ccc(Cl)cc2)c2ccccc12)N1CCOCC1,97
12,CCN(C(=O)CN1CCN(c2ccccc2OC)CC1)c1c(N)n(Cc2ccccc2)c(=O)[nH]c1=O,100
13,CCn1c(CNc2ccc(C)cc2)nnc1SCC(=O)NCc1ccccc1,86.6
14,CCOC(=O)N1CCC(NC(=O)C2CCCN2C(=O)OCc2ccccc2)CC1 (stereo not given),90.7
15,Cc1ccc(-c2nnc(-c3ccc(Br)cc3)o2)o1,86.1
16,CN(C)S(=O)(=O)c1ccc(C(=O)N2CCCC2c2nc3ccccc3s2)cc1 (stereo not given),94.9
17,CC(=O)c1c(OCC(=O)O)ccc2c(C)cc(=O)oc12,91.8
18,Cc1ccc2cc(C(c3nnnn3CC3CCCO3)N3CCc4ccccc4C3)c(=O)[nH]c2c1 (stereo not given),100
19,O=C(c1ccccc1)N1CCN(CC2CC=CCC2)CC1 (stereo not given),96.1
20,Cc1ccccc1-c1nc(CS(=O)(=O)CC(=O)NCc2ccccc2)c(C)o1,96.5
